Compound activity: PubChem, National Center for Advancing Translational Sciences (NCATS)
In the library only some 12% were active in any assay of this set; here they are far more common.
L3MBTL1 block – qHTS Assay for the Inhibitors of L3MBTL1; AlphaScreen L3MBTL1–H3K9me1 peptide binding; Lethal(3)malignant brain tumor-like protein 1 (Homo sapiens), Q9Y468; Potency, µM (series often up to 57.1 µM), without a hit: at the highest dose activity, negative = inhibition, actives largely listed as inhibitors; actives 0.66% (n = 230,000); note: % is set by controls: 0 for no effect and ±100 for the full control effect; nearly all actives have a fitted effect of over 60% in size
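AlphaScreen assay: L3MBTL1 (50 nM final) was preincubated 30 min at room temperature with biotinylated H3(1-15)K9me1 peptide (75 nM final), then 30 min with library compounds; streptavidin donor and nickel chelate acceptor beads (10 ug/mL final) added, 30 min dark.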
HP1b chromo inh – HTS for Inhibitors of HP1-beta Chromodomain Interactions with Methylated Histone Tails; actives 0.56% (n = 390,000); Potency, µM (doses to about 114 µM), for the others: at the top dose activity change, negative = inhibition, actives largely listed as inhibitors; Chromobox protein homolog 1 (Homo sapiens), P83916; AlphaScreen HP1-beta / biotin-H3K9me3 peptide binding; AID 540317, 2011; note: nearly all actives have a fitted effect of over 70% in size
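Compound inhibition of the preformed complex between 50 nM HP1-beta and 50 nM biotinylated H3K9me3 peptide was read by AlphaScreen. Buffer was PBS pH 7.4 with 0.01% Tween-20. Incubations ran 30 min at room temperature, with 10 ug/mL donor/acceptor beads.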
Sfp PPTase inh – qHTS Assay for Inhibitors of Bacillus subtilis Sfp phosphopantetheinyl transferase (PPTase); 4'-phosphopantetheinyl transferase ffp (Bacillus subtilis), Q9F4F7; Biochemical Sfp PPTase activity, qHTS; Potency, µM, for inactives: largest response in the series, negative = inhibition, hits mostly inhibitors; actives 3.5% (n = 310,000); AID 1490, 2009;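 note: the enzyme is Sfp with the accession as filed and its product quenches rhodamine fluorescence; 0% = enzyme reaction without inhibitor and -100% = no enzyme wells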
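Step 1, compound plus 15 nM Sfp-PPTase, 15 min, room temperature. Step 2, add rhodamine-CoA (5 uM) and BHQ-2-YbbR (12.5 uM). Step 3, read 525/598 nm fluorescence at 0 and 30 min.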
JMJD2A Tudor – qHTS Assay for Inhibitors of JMJD2A-Tudor Domain | AlphaScreen JMJD2A-Tudor / H3K4me3 peptide binding | Potency, µM (doses to about 114 µM), for inactives: at the top dose activity change, negative = inhibition, usual class: inhibitors | actives 4.4% (n = 390,000); note: % is set by controls: 0 for no effect and ±100 for the full control effect; nearly all actives have a fitted effect of over 50% in size
Target sequence (O75164 whole entry, looked up, the tested form may be a part): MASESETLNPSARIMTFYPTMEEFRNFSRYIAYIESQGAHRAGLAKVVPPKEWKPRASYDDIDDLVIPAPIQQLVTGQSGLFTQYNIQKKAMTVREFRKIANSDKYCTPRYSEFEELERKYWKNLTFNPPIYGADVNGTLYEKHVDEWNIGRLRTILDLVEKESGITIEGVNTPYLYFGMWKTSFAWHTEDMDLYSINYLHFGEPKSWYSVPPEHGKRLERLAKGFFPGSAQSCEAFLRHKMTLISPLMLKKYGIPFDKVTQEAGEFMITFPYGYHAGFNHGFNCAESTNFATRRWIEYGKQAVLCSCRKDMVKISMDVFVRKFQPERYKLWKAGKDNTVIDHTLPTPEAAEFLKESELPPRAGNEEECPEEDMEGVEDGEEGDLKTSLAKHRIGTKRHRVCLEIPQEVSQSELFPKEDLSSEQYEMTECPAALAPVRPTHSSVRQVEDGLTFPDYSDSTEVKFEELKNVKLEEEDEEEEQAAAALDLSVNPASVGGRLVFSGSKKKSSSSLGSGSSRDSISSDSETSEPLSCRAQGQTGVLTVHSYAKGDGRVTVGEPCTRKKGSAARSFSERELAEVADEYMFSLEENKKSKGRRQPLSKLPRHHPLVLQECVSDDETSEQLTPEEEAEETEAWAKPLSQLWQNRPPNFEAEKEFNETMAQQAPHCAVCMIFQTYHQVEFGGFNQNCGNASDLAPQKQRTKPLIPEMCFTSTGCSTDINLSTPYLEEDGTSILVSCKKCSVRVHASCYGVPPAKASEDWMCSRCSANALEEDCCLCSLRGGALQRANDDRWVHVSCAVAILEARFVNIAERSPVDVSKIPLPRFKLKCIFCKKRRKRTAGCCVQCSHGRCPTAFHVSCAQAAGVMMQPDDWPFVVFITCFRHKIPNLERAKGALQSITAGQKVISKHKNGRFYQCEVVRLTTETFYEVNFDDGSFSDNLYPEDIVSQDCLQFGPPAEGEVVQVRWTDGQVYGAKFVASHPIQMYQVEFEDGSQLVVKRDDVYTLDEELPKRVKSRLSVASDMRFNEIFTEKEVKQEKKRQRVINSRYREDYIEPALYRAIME
BAZ2B inh – qHTS Assay for Inhibitors of BAZ2B; Bromodomain adjacent to zinc finger domain protein 2B (Homo sapiens), Q9UIF8; AlphaScreen BAZ2B-H3K14Ac peptide displacement; Potency, µM (titrated, usually from 114 µM), for inactives: top-dose activity change, negative = inhibition, actives largely listed as inhibitors; actives 4.4% (n = 360,000); AID 504333, 2011; note: % is set by controls: 0 for no effect and ±100 for the full control effect; nearly all actives have a fitted effect of over 60% in size
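Protein-peptide AlphaScreen: BAZ2B 50 nM, b-H3K14Ac 50 nM, 1x PBS pH 7.4 + 0.01% Tween-20. Preincubation 30 min RT; cpd 30 min RT (top 110 uM); beads 20 min RT, light-protected.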
G9a inh – qHTS Assay for Inhibitors of Histone Lysine Methyltransferase G9a; AID 504332, 2011; G9a H3K9 monomethylation, AlphaScreen, 2 h; actives 8.8% (n = 350,000); Histone-lysine N-methyltransferase EHMT2 (Homo sapiens), Q96KQ7; Potency, µM (titrated, usually from 102 µM), without a hit: at the top dose activity, negative = inhibition, hits mostly inhibitors; note: % is set by controls: 0 for no effect and ±100 for the full control effect; nearly all actives have a fitted effect of over 75% in size
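AlphaScreen detection with an anti-monomethyl H3K9 antibody quantified product after a 2 h room-temperature reaction containing 500 nM biotinylated H3K9 peptide, 20 µM SAM and 20 nM enzyme, which had been preincubated 15 min with compound.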
Numbers without * were called inactive; [ ] = another dose, or the depositor's remark. Calls come from the whole dose curve; as a rule, active = well fitted curve in the direction sought with a large enough effect; inconclusive = small, poorly fitted or top-dose-only effect, or another doubt; inactive = no such curve, though single readings can be large; an effect the other way counts as inactive or inconclusive. Potency is the fitted concentration of half-maximal effect.

Screening CC[n+]1c(/C=C/Nc2ccccc2)oc2ccccc21 returned L3MBTL1 block 4%, HP1b chromo inh 65%, Sfp PPTase inh -4%, JMJD2A Tudor -6%, BAZ2B inh -30% and G9a inh 50µM*.
Cc1nc(-c2ccccc2O)n(S(=O)(=O)N(C)C)n1 was read as L3MBTL1 block -4%[11.4 µM], HP1b chromo inh -12%, Sfp PPTase inh 1%, JMJD2A Tudor inconclusive, BAZ2B inh 4% and G9a inh 7%[12.7 µM].
For COc1ccc(NC(=O)CCc2nc3ccccc3c(=O)[nH]2)cc1S(=O)(=O)N1CCCCC1 the results were L3MBTL1 block -8%, HP1b chromo inh 12% and JMJD2A Tudor -24%.
For CN1C(=O)c2cccc(NC(=O)Cc3ccccc3)c2C1=O the results were HP1b chromo inh 52%, Sfp PPTase inh -14%, JMJD2A Tudor -14%, BAZ2B inh 2% and G9a inh 12%.
`O=C(/C=C/c1ccco1)Nc1sc2c(c1C(=O)O)CCC2` gave L3MBTL1 block inconclusive, HP1b chromo inh -26%, Sfp PPTase inh 50µM*, JMJD2A Tudor inconclusive, BAZ2B inh inconclusive and G9a inh inconclusive.
`Cc1cc(C)nc(SCCS(=O)(=O)Cc2ccccc2)n1` gave HP1b chromo inh 28%, Sfp PPTase inh 9%, JMJD2A Tudor -12%, BAZ2B inh 5% and G9a inh -1%[12.7 µM].
Cc1cc(C2C(C#N)=C(N)SC(N)=C2C#N)c(C)s1 was read as L3MBTL1 block -5%[11.4 µM], HP1b chromo inh 18%, Sfp PPTase inh inconclusive, JMJD2A Tudor inconclusive, BAZ2B inh -6% and G9a inh 1.3µM*.
For O=C(CSc1nccn1Cc1ccccc1)Nc1nc2ccccc2s1 the results were HP1b chromo inh -5%[57 µM], JMJD2A Tudor 50µM*, BAZ2B inh inconclusive and G9a inh -43%[59 µM].
For O=C(NN=C1CCCC1)c1ccc(Cl)cc1 the results were HP1b chromo inh 46%, Sfp PPTase inh -1%, JMJD2A Tudor -7%, BAZ2B inh inconclusive and G9a inh -5%.
`CCOc1ccc(C(=O)CCC(=O)N(CC)CC(=O)NCc2cccs2)cc1` gave L3MBTL1 block -10%, HP1b chromo inh 5%, JMJD2A Tudor -17%, BAZ2B inh 5% and G9a inh -2%[12.7 µM].
`O=C1C=C(Nc2ccccc2C(=O)O)c2ccccc2C1=O` gave HP1b chromo inh 16µM*, Sfp PPTase inh -8%, JMJD2A Tudor 22µM* and BAZ2B inh 35µM*.
For CCSc1nc2cc(S(=O)(=O)N3CCOCC3)ccc2o1 the results were L3MBTL1 block 4%, HP1b chromo inh inconclusive and JMJD2A Tudor 28µM*.
For O=C(Nc1cccc(C(=O)O)c1)/C(=C\c1ccc2c(c1)OCO2)NC(=O)c1ccc(Br)o1 the results were HP1b chromo inh 0%, Sfp PPTase inh -2%, JMJD2A Tudor -25%, BAZ2B inh -15% and G9a inh -42%.
Screening CCc1ccc(OCCOCC(O)CNC(C)(C)C)cc1 (centres undefined) returned L3MBTL1 block 12%, HP1b chromo inh inconclusive, Sfp PPTase inh 7%, JMJD2A Tudor -25%[57.1 µM], BAZ2B inh 7% and G9a inh 4%.
For COc1cc2c(cc1OC)C(C)N(C(=O)Cn1ncc3c1-c1ccccc1OC3)CC2 (centres undefined) the results were L3MBTL1 block 3%, HP1b chromo inh 31%, Sfp PPTase inh 4%, JMJD2A Tudor -23%, BAZ2B inh -1% and G9a inh 79µM*.
